# Reference: article PMC4336329 (PLoS ONE, 2015)
# Screen size: about 310,000 compounds; about 14,000 (4.5%) showed an effect of 50% or more. Effects have a minus sign here. For the sample, strong results were picked, then their nearest neighbours and some compounds at random.
# Target: human ether-à-go-go-related gene (hERG) potassium channel (human, UniProt Q12809)
# Assay: primary screen, population patch clamp on CHO cells stably expressing hERG; higher = less effect of the substance
# 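Further: peak tail current of the secondary pulse compared with the same well before compound.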
# Chain of human ether-à-go-go-related gene (hERG) potassium channel (Q12809 whole entry, looked up): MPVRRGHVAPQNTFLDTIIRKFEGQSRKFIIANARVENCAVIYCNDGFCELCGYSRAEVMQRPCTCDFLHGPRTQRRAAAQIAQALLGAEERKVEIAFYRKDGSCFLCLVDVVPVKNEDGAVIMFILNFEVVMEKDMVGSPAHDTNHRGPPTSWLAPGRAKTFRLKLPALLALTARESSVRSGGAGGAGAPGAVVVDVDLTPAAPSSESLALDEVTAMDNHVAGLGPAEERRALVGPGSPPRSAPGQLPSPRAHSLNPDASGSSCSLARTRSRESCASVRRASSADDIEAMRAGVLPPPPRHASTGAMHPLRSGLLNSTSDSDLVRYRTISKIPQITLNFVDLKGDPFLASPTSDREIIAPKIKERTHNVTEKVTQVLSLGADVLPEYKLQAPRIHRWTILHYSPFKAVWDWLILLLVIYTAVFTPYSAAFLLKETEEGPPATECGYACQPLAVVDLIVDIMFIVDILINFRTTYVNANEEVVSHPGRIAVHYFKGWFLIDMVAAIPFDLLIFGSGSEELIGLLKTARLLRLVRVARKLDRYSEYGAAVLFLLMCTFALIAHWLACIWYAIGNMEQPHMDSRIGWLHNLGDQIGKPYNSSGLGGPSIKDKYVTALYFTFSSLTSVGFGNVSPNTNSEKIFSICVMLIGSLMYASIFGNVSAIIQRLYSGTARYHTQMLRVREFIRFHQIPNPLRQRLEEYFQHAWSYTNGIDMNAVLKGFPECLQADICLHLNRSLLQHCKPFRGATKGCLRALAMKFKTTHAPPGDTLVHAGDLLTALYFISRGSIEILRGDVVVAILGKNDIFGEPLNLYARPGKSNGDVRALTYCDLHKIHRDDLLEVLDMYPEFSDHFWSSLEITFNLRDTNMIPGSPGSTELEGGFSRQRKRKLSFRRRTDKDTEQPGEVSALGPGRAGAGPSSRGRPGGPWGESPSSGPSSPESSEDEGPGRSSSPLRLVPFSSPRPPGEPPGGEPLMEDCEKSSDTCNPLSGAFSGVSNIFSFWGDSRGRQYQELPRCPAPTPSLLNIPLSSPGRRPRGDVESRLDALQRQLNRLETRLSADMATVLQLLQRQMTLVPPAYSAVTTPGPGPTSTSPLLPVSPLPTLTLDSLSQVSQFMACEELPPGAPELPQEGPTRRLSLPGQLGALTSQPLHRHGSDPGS
row,SMILES,"hERG current change (%, negative = inhibition) at 10uM [%]"
1,COc1ccc(Br)cc1CN1C(=O)NC2(CCCCCC2)C1=O,10.4
2,Cn1ccnc1C(O)c1ccc(OCc2ccccc2)cc1 (centres unmarked),4.19
3,Clc1ccc(/C=N/Nc2nn[nH]n2)cc1,12.6
4,CCn1ccnc1CN1CCCC(C(=O)c2ccc(SC)cc2)C1 (centres unmarked),-58.3
5,O=C(Cn1cc2c(n1)CCCCC2)N1CCCCC1,2.46
6,CCCCN1C=CC(=C2C(=O)c3ccccc3C2=O)C=C1,-1.69
7,COc1ccc(N2CCN(C(=O)CCSCc3ccccc3F)CC2)cc1,-28.1
8,CC1CCCCN1CCNC(=O)c1cc2c(-c3ccccc3F)nn(C)c2s1 (centres unmarked),-56.1
9,COc1ccc(NC(=O)CCc2nnc3ccc(NCc4ccco4)nn23)cc1,1.15
10,Cc1noc(C)c1C(=O)NC(C)C1CCCO1 (centres unmarked),3.08
11,CN(CCNC(=O)C1CCC(=O)N(Cc2ccc(Cl)cc2)C1)CCc1ccccc1 (centres unmarked),-72.6
12,NC(=O)c1cc(C(N)=O)nc(Cl)n1,16.1
13,CCOC(=O)CNC(=S)N(CCCN1CCN(C)CC1)Cc1cccs1,-43.5
14,CCOC(=O)N1CCN(Cc2nc3cc(NC(=O)CC(C)C)ccc3n2CC)CC1,-8.18
15,O=C(CN1CCN(S(=O)(=O)c2ccc(Br)cc2)CC1)Nc1ccc(F)cc1F,-73.5
16,CSc1ccccc1C(=O)C1CCCN(Cc2ccccn2)C1 (centres unmarked),-12.6
17,CC(=O)c1cccc(NC(=O)c2ccc(Br)o2)c1,-1.49
18,CCCCN(CCCC)CCNC(=O)CSCc1ccc(C)cc1.O=C(O)C(=O)O,-63.2
19,Cc1ccc(S(=O)(=O)/C(C#N)=C/c2c(N3CCC(C(N)=O)CC3)nc3c(C)cccn3c2=O)cc1,-71.4
20,CN(Cc1cccc(-n2cccn2)c1)Cc1cn(C)nc1-c1ccccc1F,15.9
21,CC(C)n1c(C(F)(F)F)nc2cc(C(=O)N3CCOCC3)ccc21,16.3

row,SMILES,"hERG current change (%, negative = inhibition) at 10uM [%]"
1,CCN(CC)C(=O)/C(=C\c1ccc(Br)cc1)NC(=O)c1ccccc1OC,-27.3
2,c1ccc(N=Nc2ccc3cccccc2-3)cc1,8.38
3,COc1cc(OC)cc(-n2nnnc2SCC(=O)Nc2nc3c(s2)CCCC3)c1,7.1
4,CCN(C(=O)COC(=O)c1ccc(OC)c(S(=O)(=O)N(C)Cc2ccccc2)c1)C1CCS(=O)(=O)C1 (centres unmarked),-30.9
5,COc1ccc(OC)c(C(=O)c2coc3ccc(O)c(CN4CCOCC4)c23)c1,-39.7
6,COc1cc(C)c(Br)cc1S(=O)(=O)NCc1ccccc1,12.9
7,Cn1c(SCC(=O)Nc2cccc(F)c2)nnc1-c1cccnc1,-33.1
8,COc1ccc(C2N(Cc3ccccc3)CCN2Cc2ccccc2)cc1[N+](=O)[O-],-29.9
9,Cc1ccc(C)c(-c2cc(C(=O)NN3CCOCC3)c3ccccc3n2)c1,-17.1
10,O=C1NC(=O)C(CCc2ccncc2)(CCc2ccncc2)C(=O)N1C1CCCCC1,-75.3
11,CCOC(=O)C1(Cc2ccccc2C)CCCN(S(=O)(=O)CC)C1 (centres unmarked),13.9
12,COc1ccc(N2CCN(c3nc(NCCc4ccc(OC)c(OC)c4)nc(OC)n3)CC2)cc1,-78.3
13,COc1cc(NC(=S)NC(=O)CC(C)C)ccc1NC(=O)c1cc2ccccc2o1,19.7
14,CC(=O)C(Cc1ccccc1)NC(=O)CN1CCN(Cc2ccccc2)CC1 (centres unmarked),-5.57
15,CC12CC3CC(C)(C1)CC(C(=O)NCc1ccncc1)(C3)C2,9.2
16,CCOC(=O)C1CCN(C(=S)Nc2cc(OC)c(OC)cc2C(=O)OC)CC1,-10.9
17,C=CCn1nc2ccccc2c1OC,3.76
18,C=CCC1(CC=C)CCCN1C(=O)C1CCC(=O)N(CCc2ccc(OC)cc2)C1 (centres unmarked),-18.6
19,O=C(CN1C(=O)c2ccccc2C1=O)N1CCN(C2c3ccccc3-c3ccccc32)CC1,-23.1
20,CCOCCCn1c(SCC(=O)N(C)C2CCS(=O)(=O)C2)nc2ccccc2c1=O (centres unmarked),-37.5
21,Cl.N[C@@H](CO)c1nnc([C@H](CC(=O)O)NC(=O)C2CCNCC2)o1,16.7

row,SMILES,"hERG current change (%, negative = inhibition) at 10uM [%]"
1,CCOC(=O)Cn1c(S(=O)(=O)Cc2ccc(F)cc2)nc(-c2ccccc2)c1-c1ccccc1,-7.15
2,O=C(C1=C[C@@H](C2CC2)C[C@@H](OCCCCO)O1)N1CCN(Cc2ccccc2)CC1,0.7
3,COc1ccc(S(=O)(=O)Cc2ccc(C(=O)N3CCOCC3)o2)cc1,1.23
4,Cn1c(CCN2CCCCC2)nc2cc(NC(=O)C3CCCCC3)ccc21,-60.2
5,CCN(CC(=O)Nc1ccc(NC(C)=O)cc1)C(=O)CC1OC(=O)c2ccccc21 (centres unmarked),5.6
6,COc1ccc(C(=O)NC2CCN(CC(=O)NCc3ccccc3)CC2)cc1,-24.4
7,CCn1cc(C(=O)O)c(=O)c2cc(F)c(N3CCN(S(=O)(=O)c4ccc(NC(=O)OC)cc4)CC3)cc21,21.8
8,CC1(C)S[C@@H]2[C@H](NC(=O)COc3ccccc3)C(=O)N2C1C(=O)OCc1ccccc1 (some centres unmarked),-48.1
9,CCNS(=O)(=O)c1ccc2nc(NC(=O)c3cccnc3)sc2c1,-1.78
10,CC(=O)N(CCc1cccc(C)c1)Cc1cc2cc(C)ccc2[nH]c1=O,-5.71
11,Cc1ccc(C(=O)CCC(=O)N2CCN(C(=O)c3ccco3)CC2)cc1,-56.2
12,Cn1c(CCN2CCCCCC2)nc2cc(NC(=O)Nc3ccccc3)ccc21,-35.7
13,CN1CCN(C(=O)C2=C[C@H](C3CCCCC3)C[C@H](OCc3ccc(CO)cc3)O2)CC1,-61.7
14,CCOC(=O)c1ccc(NC(=S)Nc2ccc3[nH]c(=O)[nH]c3c2)cc1,1.23
15,Cc1cc(Nc2cccc([N+](=O)[O-])c2)c2cccc(C)c2n1.Cl,-77.3
16,CCOc1ccc(-n2c(SCC(=O)NC)nnc2-c2ccco2)cc1,-27.5
17,O=[N+]([O-])c1ccc(SCCc2cc[nH+]cc2)cc1.[Cl-],-53.7
18,O=C(CSc1nc(=O)n(CCCN2CCOCC2)c2c1CCCC2)Nc1ccc(F)cc1,-43.7
19,CN(C)CCNC(=O)c1cccc(NS(=O)(=O)c2ccc(Cl)c(Cl)c2)c1,0.919
20,O=C(CCC1CCCC1)NCCS(=O)(=O)N1CCN(c2ccccc2)CC1,-12.9
21,CCCn1c(NC(=O)c2cccc(C)c2C)nc2ccccc21,-26.7

row,SMILES,"hERG current change (%, negative = inhibition) at 10uM [%]"
1,COCCCNC(=O)c1c(N)n(Cc2ccco2)c2nc3ccccc3nc12,-2.08
2,NNC(=O)c1sccc1OCc1ccc(Cl)cc1,2.41
3,Cc1ccc(NC(=O)C(C)OC(=O)Cn2cnc3ccccc3c2=O)cc1 (centres unmarked),-12.4
4,Cc1cccc(NC(=O)c2oc3c(c2C)C(=O)CC(C)(C)C3)n1,-14.9
5,Cc1cccc(Cn2c(Cc3ccccc3)nc3ccccc32)c1,-24.6
6,Cn1c(=O)[nH]c(=O)c2c1nc(SCCO)n2CCCc1ccccc1,-4.68
7,CCCCOc1ccc(NC(=O)CSc2nnnn2C)cc1,-2.43
8,Cc1ccc(Cn2c(N3CCCCCC3)nc3c2c(=O)[nH]c(=O)n3C)cc1,0.362
9,COC(=O)/C(=C/c1ccc(F)cc1)NC(C)=O,-0.211
10,CCOC(=O)c1cc2sc(C)cc2n1CC(=O)N1CCOCC1,7.06
11,Cc1c(Br)c([N+](=O)[O-])nn1CC(=O)N1CCN(C23CC4CC(CC(C4)C2)C3)CC1,-38.1
12,COc1ccccc1/C=C/CN1CCC(n2nccc2NC(=O)CCc2ccccc2)CC1,-86.1
13,CN1CCC(N(C)S(=O)(=O)c2ccc(NC(=O)COc3ccc(F)cc3)cc2)CC1,0.996
14,Cc1ccnc(NC(=O)Nc2cccc(F)c2)c1,-4.23
15,Cc1cc(N2CCN(C)CC2)nc(-c2ccccc2O)n1,-41.9
16,CC(=O)N/C(=C\c1ccccc1)C(=O)OCc1ccc(F)cc1,-0.974
17,Cc1ccccc1NS(=O)(=O)c1ccc(-c2ccc(=O)[nH]n2)o1,-2.13
18,COc1cccc(NC(=O)Cn2c(=O)n(C)c(=O)c3sc4c(c32)COC(C)(C)C4)c1,6.82
19,COc1ccc(C2C(C(=O)N3CCCC3)CC(=O)N2c2ccc(OC)cc2)cc1 (centres unmarked),0.91
20,CC(CNC(=O)c1ccccc1[N+](=O)[O-])NC(=O)c1ccccc1[N+](=O)[O-] (centres unmarked),1.57
